From PubChem BioAssay (NCI)
Compounds without any hit were thinned out: in the full panel of roughly 79,000, 15% have a hit. Values without a mark were called inactive. Active and inactive are the calls of the source. Rule as the data show it: active = growth inhibition above about 70%; inactive = the rest.

Assays:
[1] = NCI Yeast Anticancer Drug Screen. Data for the rad50 strain (AID 155);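 also: 0% = growth of vehicle-only cultures of the same strain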; conditions: S. cerevisiae rad50 strain growth inhibition, hits give high values
Summary of the method: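 Yeast carrying a defined DNA repair defect were exposed to test compounds, and growth was compared with vehicle-treated controls to give percent inhibition.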

[2] = NCI Yeast Anticancer Drug Screen. Data for the mec2-1 strain (AID 157); conditions: S. cerevisiae mec2-1 strain, hits give high values
Summary of the method: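 Readout is yeast growth inhibition, normalised to vehicle-treated controls, in the mec2-1 strain exposed to compound.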

[3] = NCI Yeast Anticancer Drug Screen. Data for the sgs1 mgt1 strain (AID 161);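 also: 0% = growth of cultures given vehicle only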; conditions: S. cerevisiae sgs1 mgt1 strain, hits give high values
Summary of the method: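 Percent growth inhibition was derived by comparing compound-exposed mutant yeast with vehicle-exposed cultures. The strain carries alterations in DNA damage repair.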

[4] = NCI Yeast Anticancer Drug Screen. Data for the cln2 rad14 strain (AID 165);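 also: 0% = growth equal to vehicle treated cultures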; conditions: S. cerevisiae cln2 rad14 strain, hits give high values
Summary of the method: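 Relative to vehicle controls, growth inhibition of compound-treated cln2 rad14 yeast was recorded.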

[5] = NCI Yeast Anticancer Drug Screen. Data for the bub3 strain (AID 167); conditions: S. cerevisiae bub3 mutant strain, hits give high values
Summary of the method: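 Compounds were applied to a genetically altered yeast strain carrying a cell-cycle control defect. Growth inhibition was scored against vehicle-treated controls.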

[6] = NCI Yeast Anticancer Drug Screen. Data for the mlh1 rad18 strain (AID 175); conditions: S. cerevisiae mlh1 rad18 strain growth inhibition, hits give high values
Summary of the method: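 Test agents were incubated with a yeast strain of defined genotype (DNA damage repair defect). Inhibition of growth was derived by comparison with vehicle-exposed cultures.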

[7] = at 5.0 µM (retest, dose inferred, filed as 0.5)
[8] = at 50.0 µM (retest, dose inferred, filed as 5.0)

In the case of COC(=O)c1nc(=S)[nH]c(C(=O)OC)c1C(=O)c1ccccn1, the growth inhibition [1, 7] is reported as 7%, the growth inhibition [1, 8] is reported as 93% (active) and the growth inhibition ([1]; at 50.0 µM) is reported as 82% (active). The growth inhibition [2, 7] was -3%, the growth inhibition [2, 8] was 84% (active) and the growth inhibition ([2]; at 50.0 µM) was 75% (active). For the same compound, the growth inhibition [3, 7] was 0%, the growth inhibition [3, 8] was 87% (active) and the growth inhibition ([3]; at 50.0 µM) was 84.5% (active). The growth inhibition [4, 7] was 2%, the growth inhibition [4, 8] was 84% (active) and the growth inhibition ([4]; at 50.0 µM) was 70.5% (active). For the same compound, the growth inhibition [5, 7] was 6%, the growth inhibition [5, 8] was 86% (active) and the growth inhibition ([5]; at 50.0 µM) was 82.8% (active). For the same compound, the growth inhibition [6, 7] was -15%, the growth inhibition [6, 8] was 91% (active) and the growth inhibition ([6]; at 50.0 µM) was 89.1% (active).
For CCOC(=O)C(=CNC(=S)Nc1c(CC)cccc1C(C)(C)C)C(=O)OCC, the growth inhibition [1, 7] was 6%, the growth inhibition [1, 8] was 74% (active) and the growth inhibition ([1]; at 50.0 µM) was 85.2% (active). The growth inhibition [2, 7] was -13%, the growth inhibition [2, 8] was 44% and the growth inhibition ([2]; at 50.0 µM) was 75.5% (active). For the same compound, the growth inhibition [3, 7] was -2%, the growth inhibition [3, 8] was 27% and the growth inhibition ([3]; at 50.0 µM) was 77% (active). For the same compound, the growth inhibition [4, 7] was 1%, the growth inhibition [4, 8] was 52% and the growth inhibition ([4]; at 50.0 µM) was 76.3% (active). The growth inhibition [5, 7] was -11%, the growth inhibition [5, 8] was 58% and the growth inhibition ([5]; at 50.0 µM) was 84.2% (active). The growth inhibition [6, 7] was -11%, the growth inhibition [6, 8] was 67% and the growth inhibition ([6]; at 50.0 µM) was 86.8% (active).
For CCCCNC(=S)NC1C2CC3CC(C2)CC1C3 (stereo not given), the growth inhibition [1, 7] was -8%, the growth inhibition [1, 8] was 78% (active) and the growth inhibition ([1]; at 50.0 µM) was 97.4% (active). The growth inhibition [2, 7] was -4%, the growth inhibition [2, 8] was 64% and the growth inhibition ([2]; at 50.0 µM) was 98.5% (active). For the same compound, the growth inhibition [3, 7] was -4%, the growth inhibition [3, 8] was 90% (active) and the growth inhibition ([3]; at 50.0 µM) was 97.9% (active). For the same compound, the growth inhibition [4, 7] was 0%, the growth inhibition [4, 8] was 39% and the growth inhibition ([4]; at 50.0 µM) was 92.2% (active). For the same compound, the growth inhibition [5, 7] was -8%, the growth inhibition [5, 8] was 24% and the growth inhibition ([5]; at 50.0 µM) was 90.4% (active). The growth inhibition [6, 7] was -13%, the growth inhibition [6, 8] was 93% (active) and the growth inhibition ([6]; at 50.0 µM) was 97.2% (active).
In the case of N#CC(C#N)C(C#N)c1ccc(Cl)c(Cl)c1 (stereo not given), the growth inhibition [1, 7] is reported as 79% (active), the growth inhibition [1, 8] is reported as 99% (active) and the growth inhibition ([1]; at 50.0 µM) is reported as 99.7% (active). For the same compound, the growth inhibition [2, 7] was 72% (active), the growth inhibition [2, 8] was 100% (active) and the growth inhibition ([2]; at 50.0 µM) was 99.7% (active). For the same compound, the growth inhibition [3, 7] was 36%, the growth inhibition [3, 8] was 100% (active) and the growth inhibition ([3]; at 50.0 µM) was 99.8% (active). The growth inhibition [4, 7] was 25%, the growth inhibition [4, 8] was 99% (active) and the growth inhibition ([4]; at 50.0 µM) was 99.4% (active). The growth inhibition [5, 7] was 99% (active), the growth inhibition [5, 8] was 99% (active) and the growth inhibition ([5]; at 50.0 µM) was 99.7% (active). For the same compound, the growth inhibition [6, 7] was 70% (active), the growth inhibition [6, 8] was 100% (active) and the growth inhibition ([6]; at 50.0 µM) was 99.5% (active).
Work on O=C(c1ccc([N+](=O)[O-])cc1)N1CCCSC1=S yielded a growth inhibition [1, 7] of 19%, a growth inhibition [1, 8] of 27% and a growth inhibition ([1]; at 50.0 µM) of 26.8%. For the same compound, the growth inhibition [2, 7] was -7%, the growth inhibition [2, 8] was 12% and the growth inhibition ([2]; at 50.0 µM) was 22.2%. It also gave a growth inhibition [3, 7] of 10%, a growth inhibition [3, 8] of 21% and a growth inhibition ([3]; at 50.0 µM) of 31.6%. The growth inhibition [4, 7] was 21%, the growth inhibition [4, 8] was 27% and the growth inhibition ([4]; at 50.0 µM) was 27.2%. The growth inhibition [5, 7] was 6%, the growth inhibition [5, 8] was 11% and the growth inhibition ([5]; at 50.0 µM) was 16%. The growth inhibition [6, 7] was 11%, the growth inhibition [6, 8] was 31% and the growth inhibition ([6]; at 50.0 µM) was 60.5%.
With CCOC(=O)/C=C(\C)Sc1cc(O)c2ccccc2c1O the growth inhibition [1, 7] was -3%, the growth inhibition [1, 8] was 22% and the growth inhibition ([1]; at 50.0 µM) was 68.9%. For the same compound, the growth inhibition [2, 7] was -1%, the growth inhibition [2, 8] was 28% and the growth inhibition ([2]; at 50.0 µM) was 79.5% (active). For the same compound, the growth inhibition [3, 7] was 1%, the growth inhibition [3, 8] was 37% and the growth inhibition ([3]; at 50.0 µM) was 72.5% (active). It also gave a growth inhibition [4, 7] of 1%, a growth inhibition [4, 8] of 3% and a growth inhibition ([4]; at 50.0 µM) of 8%. The growth inhibition [5, 7] was -5%, the growth inhibition [5, 8] was 15% and the growth inhibition ([5]; at 50.0 µM) was 73% (active). For the same compound, the growth inhibition [6, 7] was -2%, the growth inhibition [6, 8] was 53% and the growth inhibition ([6]; at 50.0 µM) was 76.1% (active).
In the case of Clc1ccc(N=Cc2c3ccccc3cc3ccccc23)c(Cl)c1, the growth inhibition [1, 7] is reported as 0%, the growth inhibition [1, 8] is reported as -3% and the growth inhibition ([1]; at 50.0 µM) is reported as 79.7% (active). The growth inhibition [2, 7] was 3%, the growth inhibition [2, 8] was 2% and the growth inhibition ([2]; at 50.0 µM) was 85.4% (active). For the same compound, the growth inhibition [3, 7] was -5%, the growth inhibition [3, 8] was 5% and the growth inhibition ([3]; at 50.0 µM) was 87.4% (active). The growth inhibition [4, 7] was 15%, the growth inhibition [4, 8] was 22% and the growth inhibition ([4]; at 50.0 µM) was 31%. The growth inhibition [5, 7] was 2%, the growth inhibition [5, 8] was 29% and the growth inhibition ([5]; at 50.0 µM) was 79.5% (active). For the same compound, the growth inhibition [6, 7] was -7%, the growth inhibition [6, 8] was 44% and the growth inhibition ([6]; at 50.0 µM) was 77.5% (active).
With CCC(c1cccc(O)c1)C(CC)c1cccc(O)c1 (stereo not given) the growth inhibition [1, 7] was 28%, the growth inhibition [1, 8] was 55% and the growth inhibition ([1]; at 50.0 µM) was 57.2%. The growth inhibition [2, 7] was 19%, the growth inhibition [2, 8] was 67% and the growth inhibition ([2]; at 50.0 µM) was 60.9%. The growth inhibition [3, 7] was 51%, the growth inhibition [3, 8] was 76% (active) and the growth inhibition ([3]; at 50.0 µM) was 39.4%. The growth inhibition [4, 7] was 50%, the growth inhibition [4, 8] was 74% (active) and the growth inhibition ([4]; at 50.0 µM) was 48.9%. For the same compound, the growth inhibition [5, 7] was 59%, the growth inhibition [5, 8] was 88% (active) and the growth inhibition ([5]; at 50.0 µM) was 66.3%. The growth inhibition [6, 7] was 17%, the growth inhibition [6, 8] was 55% and the growth inhibition ([6]; at 50.0 µM) was 92.8% (active).
With O=C(CNC(=O)OCc1ccccc1)Oc1ccc([N+](=O)[O-])cc1 the growth inhibition [1, 7] was -9%, the growth inhibition [1, 8] was -1% and the growth inhibition ([1]; at 50.0 µM) was 22.1%. For the same compound, the growth inhibition [2, 7] was -1%, the growth inhibition [2, 8] was 38% and the growth inhibition ([2]; at 50.0 µM) was 58.4%. The growth inhibition [3, 7] was 3%, the growth inhibition [3, 8] was 7% and the growth inhibition ([3]; at 50.0 µM) was 48.6%. For the same compound, the growth inhibition [4, 7] was -42%, the growth inhibition [4, 8] was -56% and the growth inhibition ([4]; at 50.0 µM) was -60.2%. For the same compound, the growth inhibition [5, 7] was -5%, the growth inhibition [5, 8] was 0% and the growth inhibition ([5]; at 50.0 µM) was 64.2%. For the same compound, the growth inhibition [6, 7] was 12%, the growth inhibition [6, 8] was 36% and the growth inhibition ([6]; at 50.0 µM) was 73.7% (active).
For COc1cc(OC)c(SSCCCCS(=O)O)c(OC)c1, the growth inhibition [1, 7] was 0%, the growth inhibition [1, 8] was 14% and the growth inhibition ([1]; at 50.0 µM) was 10.6%. For the same compound, the growth inhibition [2, 7] was 1%, the growth inhibition [2, 8] was 44% and the growth inhibition ([2]; at 50.0 µM) was 21.5%. For the same compound, the growth inhibition [3, 7] was 11%, the growth inhibition [3, 8] was 55% and the growth inhibition ([3]; at 50.0 µM) was 41.5%. The growth inhibition [4, 7] was -13%, the growth inhibition [4, 8] was 25% and the growth inhibition ([4]; at 50.0 µM) was 44.7%. It also gave a growth inhibition [5, 7] of 7%, a growth inhibition [5, 8] of 63% and a growth inhibition ([5]; at 50.0 µM) of -26.2%. For the same compound, the growth inhibition [6, 7] was 1%, the growth inhibition [6, 8] was 36% and the growth inhibition ([6]; at 50.0 µM) was 40.8%.
